Source: PubChem BioAssay (Broad Institute)
NOMO-1 viab: STK33 inhibitor candidate reducing NOMO-1 cell viability; NOMO-1 AML viability, CellTiter-Glo luminescence, 72 h; inhibition, % (no concentration beside the values); actives 7.5% (n = 37,000); in the data active means inhibition above about 80%; inconclusive means no clear call, values can overlap the other calls
MITF inhib: MITF inhibition | TRPM1 promoter luciferase, luminescence, 24 h | actives 0.28% (n = 37,000) | inhibition, % (no concentration beside the values); in the data active means inhibition above about 85%; inconclusive means no clear call, values can overlap the other calls; inactive means below about 68%;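 further: human melanocyte line stably carrying TRPM1 promoter luciferase reporter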
Hedgehog inh: Sonic Hedgehog pathway inhibition | inhibition, % (concentration not given with the values) | actives 2.1% (n = 22,000) | Shh-LIGHT2 Gli-luciferase reporter, 30 h | AID 2313;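 active means mean inhibition across valid replicates above about 65%, limit read from the data; inconclusive means mean under the limit, yet half or more replicates past it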;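 further: pathway switched on by Shh-conditioned medium diluted 1 in 25 in low serum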
Each line names hits and unclear results; the compound was inactive in the other large screens. Rows were chosen to be rich in hits. Some 7.9% of all compounds tested hit in one or more screens of this group.

O=C1c2ccccc2O[C@@H](c2ccc(Cl)cc2)[C@@H]1O	NOMO-1 viab 113.7
CC1CCN(CC(O)COc2c(F)cc(Br)cc2F)CC1 (stereo not given)	none
C[C@H]1CN([C@@H](C)CO)C(=O)c2cc(NC(=O)Cc3cn(C)c4ccccc34)ccc2O[C@@H]1CN(C)Cc1ccc2c(c1)OCO2	NOMO-1 viab 98 (no result: Hedgehog inh)
C[C@@H]1CN([C@H](C)CO)C(=O)c2cc(NS(=O)(=O)c3ccc(Cl)cc3)ccc2O[C@@H]1CN(C)Cc1ccc(C(F)(F)F)cc1	NOMO-1 viab 116 (no result: Hedgehog inh)
Cc1ccc(C)c(NC(=O)CSc2nnnn2-c2ccc(C(=O)O)cc2)c1	none (no result: Hedgehog inh)
COc1ccc(S(=O)(=O)N(C)CC(=O)Nc2cc(Cl)c(Cl)cc2Cl)cc1	none (no result: Hedgehog inh)
C[C@H](CO)N1C[C@H](C)[C@H](CN(C)Cc2ccc(C(=O)Nc3ccccc3N)cc2)Oc2ccc(NC(=O)Nc3cccc4ccccc34)cc2CC1=O	NOMO-1 viab 141 (no result: Hedgehog inh)
C[C@@H]1CCCCO[C@@H](CN(C)Cc2ccccc2)[C@@H](C)CN([C@H](C)CO)C(=O)c2cc(NS(=O)(=O)c3ccc(F)cc3)ccc2O1	none (no result: Hedgehog inh)
COc1ccccc1CC(=O)Nc1ccc(-c2noc(-c3ccccc3C)n2)cc1	none (no result: Hedgehog inh)
C[C@H]1CN([C@@H](C)CO)C(=O)c2cccc(NC(=O)Nc3ccc(F)cc3)c2O[C@H]1CN(C)C(=O)Nc1cccc2ccccc12	none
C[C@@H]1CN([C@H](C)CO)C(=O)Cc2cc(NC(=O)Nc3ccc(C(F)(F)F)cc3)ccc2O[C@@H]1CN(C)Cc1ccccc1	NOMO-1 viab 118
O=C(c1ccccc1)c1cccc(N=Cc2c(O)[nH]c(=O)[nH]c2=O)c1	none
CC1(C)C(=O)C=C[C@@]2(C)C1CC(=O)[C@@]1(C)C3=CC(=O)O[C@@H](c4ccoc4)[C@]3(C)CCC12 (stereo not given in full)	none
Cc1ccc(S(=O)(=O)Nc2ccc3c(c2)C(=O)N([C@H](C)CO)C[C@@H](C)[C@H](CN(C)Cc2ccc4c(c2)OCO4)O3)cc1	none
Cc1ccc(Cn2nc(C)c(NC(=O)c3nc4ncccn4n3)c2C)cc1	none (no result: Hedgehog inh)
Cc1ccc(OCC(=O)Nc2ccc3oc(-c4c(F)c(F)c(F)c(F)c4F)nc3c2)cc1	none (no result: Hedgehog inh)
CC(C)NC(=O)Nc1ccc2c(c1)C(=O)N([C@H](C)CO)C[C@H](C)[C@@H](CN(C)S(=O)(=O)c1cccs1)OCCCC[C@@H](C)O2	none
C[C@@H]1CCCCO[C@H](CN(C)Cc2ccc3c(c2)OCO3)[C@@H](C)CN([C@H](C)CO)C(=O)c2cc(NC(=O)Nc3ccc4c(c3)OCO4)ccc2O1	none (no result: Hedgehog inh)
C[C@@H]1CCCCO[C@@H](CN(C)Cc2ccc(Cl)c(Cl)c2)[C@@H](C)CN([C@H](C)CO)C(=O)c2cc(NC(=O)Nc3ccc(C(F)(F)F)cc3)ccc2O1	NOMO-1 viab 105 (no result: Hedgehog inh)
Cc1[nH]c2ccccc2c1C(=O)CSc1nc2scc(-c3ccco3)c2c(=O)n1-c1ccccc1	none (no result: Hedgehog inh)
OC(CNC1CCCC1)Cn1c2ccccc2c2ccccc21 (stereo not given)	NOMO-1 viab 96 (no result: Hedgehog inh)
C/C=C1/CN2CCC1C(CO)(C(=O)OC)c1[nH]c3ccccc3c1C2 (stereo not given)	none (no result: NOMO-1 viab, MITF inhib)
C[C@@H]1CN([C@H](C)CO)C(=O)c2cc(NS(=O)(=O)c3ccc(F)cc3)ccc2O[C@H]1CN(C)Cc1ccc(-c2ccccc2)cc1	NOMO-1 viab 97 (no result: Hedgehog inh)
COc1cccc(OCc2nc(-c3ccccc3)no2)c1	none (no result: Hedgehog inh)
O=C(NCc1ccco1)C1CC(c2ccccc2O)=NO1 (stereo not given)	none (no result: Hedgehog inh)
CC(=O)O[C@@]1(C)C[C@@H](O)[C@@H]2C=CO[C@@H](O[C@@H]3O[C@H](CO)[C@@H](O)[C@H](O)[C@H]3O)[C@@H]21	none (no result: NOMO-1 viab, MITF inhib)
C[C@H]1CN([C@@H](C)CO)C(=O)c2cccc(NC(=O)Nc3ccc4c(c3)OCO4)c2O[C@@H]1CN(C)C(=O)Nc1ccc2c(c1)OCO2	none
O=c1c(-c2ccc(O)cc2)coc2cc(O[C@@H]3O[C@H](CO)[C@@H](O)[C@H](O)[C@H]3O)cc(O)c12	NOMO-1 viab 96
Oc1c(C(c2ccncc2)N2CCCC2)ccc2cccnc12 (stereo not given)	NOMO-1 viab 143
C[C@H]1CN([C@@H](C)CO)C(=O)c2cccc(NC(=O)Nc3ccccc3)c2O[C@@H]1CN(C)C(=O)Nc1ccc(C(F)(F)F)cc1	none
C[C@@H]1CN([C@H](C)CO)C(=O)c2cccc(NC(=O)Nc3ccc(C(F)(F)F)cc3)c2O[C@@H]1CN(C)S(=O)(=O)c1cccs1	NOMO-1 viab 101, Hedgehog inh inconclusive
Cc1ccc(C)c(OCC(=O)Nc2cccc(-c3nnc(-c4ccco4)o3)c2)c1	none (no result: Hedgehog inh)
Cc1ccc(OCC(=O)Nc2ccc(Cl)c(-c3nc4ccccc4s3)c2)cc1	none (no result: Hedgehog inh)
C[C@@H]1CN([C@H](C)CO)C(=O)c2cc(NC(=O)Nc3ccc4c(c3)OCO4)ccc2O[C@H]1CN(C)Cc1ccc(Cl)c(Cl)c1	none
C[C@H]1CN([C@@H](C)CO)C(=O)c2cccc(NC(=O)Nc3ccc(C(F)(F)F)cc3)c2O[C@@H]1CN(C)S(=O)(=O)c1cccs1	none
CC(C)Nc1nc(Oc2ccc(=O)[nH]n2)nc(N(C)C)n1	none (no result: Hedgehog inh)
O=C(COc1ccccc1[N+](=O)[O-])Nc1ccc(O)c(-c2nc3ccccc3s2)c1	none (no result: Hedgehog inh)
Cc1noc(C)c1NC(=O)N(C)C[C@@H]1Oc2ccc(NC(=O)CCN3CCOCC3)cc2CC(=O)N([C@H](C)CO)C[C@H]1C	none
CC(C)c1nc(/N=C/N(C)C)nc(=O)n1C	none
COc1ccc(COCC(O)CS(=O)(=O)Cc2ccc(C)cc2)cc1 (stereo not given)	none
OC(c1nc2ccc(Cl)cc2[nH]1)C(O)c1nc2ccc(Cl)cc2[nH]1 (stereo not given)	none (no result: Hedgehog inh)
CCOc1ccccc1-c1nnc(SCC(=O)Nc2ccc(I)cc2)o1	NOMO-1 viab 119 (no result: Hedgehog inh)
C[C@H](CO)N1C[C@H](C)[C@H](CN(C)C(=O)Nc2ccc(C(F)(F)F)cc2)Oc2ccc(NC(=O)Nc3ccc(C(F)(F)F)cc3)cc2CC1=O	NOMO-1 viab 114
CC(C)/C(N)=N/C(=S)Nc1ccccc1	none (no result: Hedgehog inh)
C[C@H]1CN([C@@H](C)CO)C(=O)Cc2cc(NC(=O)Nc3ccc(C(F)(F)F)cc3)ccc2O[C@H]1CN(C)Cc1ccc(-c2ccccc2)cc1	NOMO-1 viab 128
C[C@@H]1CN([C@@H](C)CO)C(=O)c2cc(NC(=O)c3ccncc3)ccc2O[C@H]1CN(C)Cc1ccncc1	none (no result: Hedgehog inh)
C[C@H]1CN([C@@H](C)CO)C(=O)Cc2cc(NC(=O)Nc3ccc4c(c3)OCO4)ccc2O[C@H]1CN(C)S(=O)(=O)c1ccc(F)cc1	NOMO-1 viab 128
Cc1ccc(S(=O)(=O)c2nc(-c3ccccc3)oc2NCCN2CCOCC2)cc1	none (no result: Hedgehog inh)
C[C@H]1CN([C@@H](C)CO)C(=O)c2cccc(NC(=O)CCCCCC(=O)Nc3ccccc3N)c2O[C@H]1CN(C)CC1CC1	none (no result: Hedgehog inh)
C[C@@H]1CN([C@H](C)CO)C(=O)Cc2cc(NC(=O)Nc3ccc(C(F)(F)F)cc3)ccc2O[C@@H]1CN(C)C(=O)Nc1cccc2ccccc12	none
COc1ccc(CCNC(=O)c2c(-c3c(F)cccc3Cl)noc2C)cc1OC	none (no result: Hedgehog inh)
COc1cc(OC)c(NC(=O)CCN2C(=O)c3ccccc3C2=O)cc1Cl	none (no result: Hedgehog inh)
CN1C(=O)C(CC(=O)Nc2ccc(Cl)cc2)N(Cc2ccco2)C1=S (stereo not given)	NOMO-1 viab 152.2 (no result: Hedgehog inh)
C[C@H](CO)N1C[C@H](C)[C@@H](CN(C)Cc2ccc(C(=O)O)cc2)Oc2c(NC(=O)c3ccc(-c4nccs4)cc3)cccc2C1=O	none
C[C@@H]1CN([C@@H](C)CO)C(=O)c2cc(NC(=O)C3CC3)ccc2O[C@H]1CN(C)Cc1ccc(C(=O)Nc2ccccc2N)cc1	none (no result: Hedgehog inh)
